This is a sample that favours compounds with a hit; in the whole collection about 7.5% have one here.
ELG1 genotox: genotoxicity induction in ELG1-luciferase HEK293T cells. Potency, µM (titrated, usually from 46 µM), for inactives: at the highest dose activity change, positive = activation, usual class: activators. HEK293T ELG1-luciferase reporter, luminescence, 16 h. actives 1.3% (n = 330,000); further: % of control where 0% means no effect; nearly all actives have a fitted effect of over 60% in size
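ELG1-luciferase HEK293T cells, 2,000/well; compound pinned in; 16 hr, 37 °C, 5% CO2; ONE-Glo, 30 min RT; luminescence on CCD imager.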
Rab9 promoter act: Rab9 promoter activation. AID 485297. Huh7 Rab9 promoter-luciferase reporter, luminescence, 24 h. Potency, µM (highest dose often 9.22 µM), for the others: top-dose activation, negative = inhibition, usual class: activators. actives 2.8% (n = 320,000); further: % of control where 0% means no effect; nearly all actives have a fitted effect of over 60% in size
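Measured in stably transfected Huh7 cells bearing a Rab9 promoter–luciferase construct: 24 h compound treatment at 37 °C, followed by luminescence detection.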
SMN2 splice enh: enhancers of SMN2 splice variant expression; HEK293 SMN2-luciferase splicing reporter, luminescence, 30-36 h; Potency, µM (doses to about 46.1 µM), without a hit: at the top dose activity change, positive = activation, most hits filed as activators; actives 2.8% (n = 210,000); further: % of control where 0% means no effect; nearly all actives have a fitted effect of over 55% in size
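HEK293 cells carry an SMN2 minigene-luciferase reporter in which exon 7 inclusion puts luciferase in frame. Cells were seeded at 2000 cells/well, attached for 10-12 hours, then exposed to compounds for 30-36 hours at 37C before ONE-Glo luminescence.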
FLuc counter: firefly luciferase modulation, counter-screen for miR-21 project | P08659 | purified FLuc, Km substrates, luminescence inhibition | Potency, µM (highest dose often 57.5 µM), for the others: at the highest dose activity change, negative = inhibition, most hits filed as inhibitors | actives 6.9% (n = 360,000) | AID 588342;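 further: plate controls were vehicle for no effect and reference inhibitor for full effect; nearly all actives have a fitted effect of over 55% in size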
Target sequence (P08659 whole entry, looked up): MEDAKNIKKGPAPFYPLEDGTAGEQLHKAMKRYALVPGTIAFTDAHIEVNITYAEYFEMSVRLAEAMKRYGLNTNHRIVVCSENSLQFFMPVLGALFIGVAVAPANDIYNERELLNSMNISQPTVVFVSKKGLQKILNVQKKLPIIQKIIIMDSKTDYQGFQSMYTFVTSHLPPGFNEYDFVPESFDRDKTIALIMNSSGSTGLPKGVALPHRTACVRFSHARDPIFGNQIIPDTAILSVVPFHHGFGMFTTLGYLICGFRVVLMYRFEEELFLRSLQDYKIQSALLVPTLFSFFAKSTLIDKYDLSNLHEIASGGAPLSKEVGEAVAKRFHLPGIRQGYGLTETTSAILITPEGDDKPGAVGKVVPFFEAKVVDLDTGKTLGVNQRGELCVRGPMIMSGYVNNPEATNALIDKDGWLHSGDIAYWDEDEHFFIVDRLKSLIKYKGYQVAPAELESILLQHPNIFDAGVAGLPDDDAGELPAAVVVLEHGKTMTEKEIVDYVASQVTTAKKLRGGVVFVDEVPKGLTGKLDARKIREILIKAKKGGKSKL
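Purified P. pyralis luciferase, 10 nM final, with Km-level 10 uM D-luciferin and 10 uM ATP in 50 mM Tris acetate pH 7.5, 10 mM Mg acetate, 0.01% Tween-20, 0.05% BSA; 6-point qHTS titration about 60 µM downward; luminescence read.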
Luc counter: Kinase-Glo luciferase inhibition (counter-screen); Potency, µM (titrated, usually from 38.3 µM), for inactives: top-dose activity change, negative = inhibition, usual class: inhibitors; Q27757; Kinase-Glo luciferase, ATP luminescence, 8 min; actives 0.28% (n = 200,000); further: on the % scale 0 is the no-effect control and ±100 the full control effect; nearly all actives have a fitted effect of over 60% in size
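Compound is pinned into ATP-containing buffer (10 uM ATP, imidazole pH 7.2, 7 mM MgCl2). Kinase-Glo luciferase reagent is then added. Light output is recorded following an 8-min room-temperature incubation.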
NPC1 prom act: NPC1 promoter activation | Huh7 NPC1 promoter luciferase reporter, 24 h | Potency, µM (series often up to 9.22 µM), without a hit: at the highest dose activation, hits mostly activators | actives 2.4% (n = 320,000) | AID 485313; further: % of control where 0% means no effect; nearly all actives have a fitted effect of over 60% in size
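Stable NPC1-promoter luciferase Huh7 line; cpd (DMSO) 24 h, 37 °C, 5% CO2; Amplite luciferase reagent 10 min RT; luminescence readout. qHTS format.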
* = called active by the depositor; u = inconclusive; x = no result shown; [ ] = another dose, or the depositor's remark. The call rests on the fitted dose curve; in most records, active means well fitted curve in the direction sought with a large enough effect; inconclusive means small, poorly fitted or top-dose-only effect, or another doubt; inactive means no such curve, though single readings can be large; an effect the other way counts as inactive or inconclusive. Potency means the concentration at half of the fitted maximal effect.

SMILES	ELG1 genotox	Rab9 promoter act	SMN2 splice enh	FLuc counter	Luc counter	NPC1 prom act
CN(c1ccccc1)S(=O)(=O)c1nnc(NC(=O)c2ccco2)s1	0.4%	0.9%	x	-20.7%	x	0.8%
O=C(N/N=C/c1ccc(-c2cccc(C(F)(F)F)c2)o1)c1ccccc1Br	-1.0%	1.2%	-25.1%	21.3µM*	-0.3%	7.7%
Cc1ccc(-c2cc(C(=O)N3CCN(c4ccccc4)CC3)c3ccccc3n2)cc1C	x	x	x	2.39µM*	x	x
CCOc1ccc(NC(=O)CCCc2cc(-c3ccc(OCC)cc3)on2)cc1	7.1%	-0.3%	13.9%	-3.4%	-3.4%	-1.2%
COc1cc(OC)c2c(C)c(CC(=O)NCc3ccccc3OC)c(=O)oc2c1	x	x	3.2%	-2.8%	x	x
CN(C)c1ccc(/C=N/NC(=O)C(O)(c2ccccc2)c2ccccc2)o1	-0.9%	-3.9%	-5.6%	0.0%	0.6%	-1.9%
COc1cccc(-c2cc(C(=O)N3CCCCCC3)no2)c1	1.46µM*	0.316µM*	3.16µM*	2.13µM*	-8.3%	0.562µM*
COc1ccc(NC(=O)C(=O)NCCc2csc3nc(-c4ccccc4F)nn23)cc1OC	x	x	x	-0.8%	x	x
COc1ccc(-c2cc(C(=O)N3CCN(c4ccccc4)CC3)c3ccccc3n2)cc1OC	-15.4%	-2.4%	24.7%	15.1µM*	-6.7%	-3.3%
Cc1ccc2oc(=O)c3cnn(CC(=O)N4CCN(c5cccc(C(F)(F)F)c5)CC4)c3c2c1	x	x	-15.1%	3.6%	x	x
O=C(Nc1nccs1)c1ccc(N2C(=O)[C@@H]3[C@H](C2=O)[C@H]2C=C[C@@H]3C2)cc1	u	3.55µM*	x	26.9µM*	x	2.51µM*
CSc1ccccc1-c1nnc(-c2ccccc2)o1	u	3.16µM*	11.2µM*	3.38µM*	u	19.8%
CCCC(=O)Nc1ccc(NC(=O)Cc2ccccc2)cn1	-1.8%	2.0%	-14.5%	0.2%	-2.1%	1.5%
COc1ccc(C(=O)Nc2cccc(C(=O)NCc3ccccc3)c2)cc1	-5.0%	-2.4%	1.3%	12µM*	-2.7%	2.8%
CCOC(=O)N/N=C(\C)c1ccccc1OC(F)F	-3.9%	-6.2%	-1.8%	-5.3%	4.5%	0.9%
O=C(COc1ccc(Br)cc1Cl)NC(=S)Nc1ccccn1	1.64µM*	u	x	1.07µM*	x	u
O=C(N=Nc1c(O)[nH]c2ccccc12)c1cccc(S(=O)(=O)Nc2ccccc2Cl)c1	-3.3%	-1.9%	0.8%	21.3µM*	-3.6%	0.6%
O=C(NC1CCCCC1)c1n[nH]c2c1CC(c1ccccc1)CC2 (stereo unspecified)	u	1.78µM*	x	3.01µM*	x	2.24µM*
CSc1nnc(-c2ccccc2)o1	14.2%	8.9%	9.5%	-4.2%	9.6%	1.2%
CCC1CCc2c(sc(NC(=O)c3cccnc3)c2C(N)=O)C1 (stereo unspecified)	u	u	18.9%	u	-2.4%	22.2%
Cn1c(SCc2ccc(F)cc2)nnc1-c1ccccn1	u	2.24µM*	u	u	-2.7%	4.47µM*
O=C(OC1CCOC1=O)c1cc(-c2cccc(Br)c2)nc2ccccc12 (stereo unspecified)	3.4%	-3.0%	13.6%	u	1.4%	-3.6%
CC(C)(C)c1ccc(C(=O)Nc2ccc(C(=O)NCc3cccnc3)cc2)cc1	-21.4%	15.2%	x	12µM*	x	4.5%
O=C(CSc1nnc(SCc2cccc3ccccc23)s1)N=Nc1c(O)[nH]c2ccccc12	15.5%	-1.9%	-11.6%	2.6%	6.5%	0.4%
Cc1cc(-c2nnc3n2N=C(c2ccccc2)CS3)n[nH]1	u	5.8%	x	-0.1%	x	0.5%
SMILES	ELG1 genotox	Rab9 promoter act	SMN2 splice enh	FLuc counter	Luc counter	NPC1 prom act
COc1ccc2oc(=N)c(C(=O)Nc3ccc(Cl)cc3)cc2c1	1.1%	26.1%	x	-9.6%	x	u
O=C1OC(c2ccc(F)cc2)=C/C1=C\c1ccc([N+](=O)[O-])o1	7.2%	-7.0%	-10.4%	-18.8%	-4.3%	-11.8%
COc1ccc(CCNC(=O)c2ccc3c(c2)CCN3S(=O)(=O)c2ccc(Cl)cc2)cc1	x	x	-22.4%	-6.4%	x	x
Cc1cccc(NS(=O)(=O)c2c(C(=O)N3CCOCC3)c(C)n(C)c2C)c1C	-0.1%	-5.6%	x	-0.3%	x	1.0%
O=C(CCCn1c(=O)c2ccccc2n(CC(=O)Nc2cccc(Cl)c2)c1=O)NCc1ccc2c(c1)OCO2	x	x	5.3%	-1.9%	x	x
Cc1cc(C(=O)CN2C(=O)NC3(CCCCC3C)C2=O)c(C)n1Cc1cccs1 (stereo unspecified)	u	2.82µM*	15.8µM*	6.75µM*	-3.6%	3.98µM*
CC(C)C(=O)Nc1ccc(NC(=O)c2cccs2)cn1	18.4µM*	u	7.1%	u	8.7%	u
O=C(O)c1cncc(C#Cc2ccccc2)c1	-1.9%	14.7%	x	u	x	1.5%
CCn1c(C(=O)NCc2ccc(C)cc2)cc2sc(Cl)cc21	x	x	0.8%	-19.0%	x	x
CCOc1ccc(OCc2cccc(C(=O)Nc3ccc(CN4CCCCC4)cc3)c2)cc1	1.3µM*	0.447µM*	1.78µM*	6.01µM*	-1.8%	0.355µM*
Cc1cc2nc(-c3ccc(OCc4ccc(F)cc4)cc3)cc(C(F)(F)F)n2n1	x	x	-6.3%	-7.7%	x	x
O=C(N/N=C/c1cccc(O)c1)c1cc(-c2ccccc2)nc2ccccc12	-3.7%	0.1%	x	10.7µM*	x	-0.3%
CCCCNC(=O)CNC(=O)c1nn(-c2ccc(OC)c(Cl)c2)c(=O)c2ccccc12	4.3%	-1.9%	x	-0.3%	x	-0.1%
COc1ccccc1N1CCN(CCN(C(=O)c2ccc(I)cc2)c2ccccn2)CC1	x	-33.6%[46.1 µM]	x	x	x	-26.6%[46.1 µM]
CCOC(=O)c1c(C)nc(C)c2c(=O)oc3ccccc3c12	-11.0%	22.6%	13.7%	16.9µM*	-1.6%	-3.1%
CCOc1ccc(-c2nc(Cn3c(=O)cc(-c4ccccc4)c4c(C)nn(C)c43)c(C)o2)cc1OC	x	x	x	-12.9%	x	x
COc1cc(C)ccc1OCC(=O)Nc1ccc2c(c1)OCO2	u	2.82µM*	x	7.57µM*	x	u
COc1ccc(/C(C)=N/Nc2ccc(C(=O)O)cc2)c(OC)c1	u	1.78µM*	15.8µM*	7.57µM*	-2.3%	u
CCc1ccccc1NC(=O)c1ccc2c(c1)CCCN2S(C)(=O)=O	x	x	7.3%	-10.9%	x	x
COCCN1CCN(C(=O)C2CCC(=O)N(CCc3cccc(F)c3)C2)CC1 (stereo unspecified)	-0.2%	-0.1%	x	2.2%	x	0.6%
Cc1c(OCc2ccc(C(=O)O)o2)ccc2c3c(c(=O)oc12)CCC3	u	1.9%	12.0%	19µM*	-2.8%	-1.5%
COc1ccc(-c2cc(C(C)=O)c(C)n2CCC(=O)Nc2cccc(C)c2C)cc1	x	x	x	-0.5%	x	x
COc1ccc(C(=O)OCCc2ccc(O)cc2)cc1	13µM*	u	u	6.75µM*	3.0%	u
CCN(CC)C(=O)c1ccc(-c2cccs2)s1	u	3.55µM*	x	10.7µM*	x	2.51µM*

Compound activity (PubChem BioAssay)
